Bioassay records as filed in PubChem BioAssay.
Most compounds without a hit are left out; they make up all but 7.3% or so of the library.
FMDV inh – blocks foot and mouth disease virus | FMDV antiviral cell-based qHTS | Potency, µM (series often up to 57.9 µM), without a hit: top-dose activity change, negative = inhibition, actives largely listed as inhibitors | 1.2% of 410,000 active | AID 1159524; calls by dose curve; tested in HEK293T cells; further: read-out not given here; potency means the concentration at half of the fitted maximal effect; nearly all actives have a fitted effect of over 45% in size
VACV mCherry inh – vaccinia inhibition (mCherry reporter); Potency, µM (series often up to 36.5 µM), without a hit: at the highest dose activity change, negative = inhibition, hits mostly inhibitors; Vaccinia virus mCherry reporter infection, fluorescence; 0.63% of 310,000 active; calls by dose curve; tested in A549 cells; further: potency means the concentration at half of the fitted maximal effect; nearly all actives have a fitted effect of over 35% in size
HCV inh – inhibitors of hepatitis C virus infection; Potency, µM (series often up to 41.8 µM), for the others: top-dose activity change, negative = inhibition, most hits filed as inhibitors; Huh7.5.1 HCVcc-Cre infection, luciferase reporter, 44 h; 3.4% of 340,000 active; active means well fitted inhibition curve with a large enough effect; inconclusive means small, poorly fitted or top-dose-only effect, or another doubt; inactive means no such curve, though single readings can be large or run the other way; further: potency means the concentration at half of the fitted maximal effect
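A cell-based infection assay in which seeded cells (1,000 per well) receive test compound after 4 h, are inoculated with HCVcc-Cre at approximately 0.5 moi, and are incubated 44 h before luminescence detection.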
VACV Venus inh – inhibitors of vaccinia virus (Venus reporter). Vaccinia virus Venus reporter expression, fluorescence. Potency, µM (doses to about 36.5 µM), for inactives: top-dose activity change, negative = inhibition, most hits filed as inhibitors. 0.46% of 330,000 active; calls by dose curve; tested in A549 cells; further: potency means the concentration at half of the fitted maximal effect; nearly all actives have a fitted effect of over 30% in size
HCMV inh – human cytomegalovirus inhibition; 4.5% of 410,000 active; HFF cells, HCMV-luciferase reporter, 72 h; hits give low values; activity change, negative = inhibition, % at 57.5 µM; in the data active means activity change below about -60%; inconclusive means no clear call, values can overlap the other calls; inactive means above about -39%
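After 16 h attachment at 37C, HFF cells received test compound and HCMV-luciferase (1 PFU/cell); reporter luminescence read 72 h later, data normalized against buffer-only and known inhibitor Salinomycin.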
An asterisk follows results filed as active; i = inactive; ? = inconclusive; . = not tested or not shown; + = active, no number; ! = not confirmed by another sample; [ ] = another dose, or the depositor's remark. On the % scale 0 is the no-effect control and ±100 the full control effect.

SMILES	FMDV inh	VACV mCherry inh	HCV inh	VACV Venus inh	HCMV inh
COc1ccc(-c2csc(N(CCCN(C)C)C(=O)c3ccc(Br)cc3)n2)cc1	-14%	-5%	?	-11%	-62*
COc1ccc2[nH]c(C(=O)N3CCc4ccccc4C3)c(C)c2c1	19%	.	11µM*	.	-37
O=C(Nc1nc2cc3c(cc2s1)OCCO3)C1=COCCO1	4µM*	.	-4%	.	+
COc1ccc(NC(=O)c2cc(Br)ccc2Cl)c([N+](=O)[O-])c1	-11%	-4%	-3%	-11%	-63*
O=C(c1ccc(S(=O)(=O)NCc2ccco2)cc1)N1CCCC1	-2%	i	-1%	-14%	-8
O=C(c1ccc(F)cc1)N1CCN(CCc2ccncc2)CC1	-13%	-21%	.	-6%	-5
COc1ccc(C2=NS(=O)(=O)N(C)C(C(=O)NCc3ccccc3)=C2)cc1OC	-23%	-7%	-19%	-4%	-80*!
O=C(N/N=C/c1cc(Br)cc(Br)c1O)c1ccncc1	17%	7.9µM*	?	?	-22
O=C(Nc1ccccc1Cl)N1CCN(c2ccc3nnc(-c4ccccc4)n3n2)CC1	?	?	-17%	?	.
CCOC(=O)c1c(C)[nH]c(C(=O)NNC(=O)c2ccccc2F)c1C	30%	-3%	?	-14%	97
S=c1[nH]nc(COc2ccccc2)n1Cc1ccccc1	-20%	-14%	9%	-12%	-38
Cc1ccnc(NC(=O)c2ccc([N+](=O)[O-])s2)c1	58%	.	3.5µM*	.	28
C=CCn1c(O)c(C(C)=NCc2cc(OC)cc(OC)c2)c(=O)[nH]c1=O	-24%	8.9µM*	?	5µM*	86
CCCCCc1nc2sc3c(c2c(=O)n1NC(=O)c1ccc([N+](=O)[O-])cc1)CC(C)(C)OC3	-13%	-3%	?	?	-89*
CSCc1nc2scc(-c3ccccc3)c2c(=O)[nH]1	11%	i	19%	-21%	-24
CC(C)C[C@@H]1NC(=O)[C@H](Cc2ccccc2)N(C)C(=O)[C@H](C)NC(=O)c2ccccc2NC(=O)[C@H](Cc2ccc(O)cc2)N(C)C1=O	-16%	?	8.9µM*	-24%	-30
COCCCNC(=O)c1ccc2c(c1)N(Cc1ccccc1)C(=O)c1ccccc1S2	-12%	-10%	.	-5%	-6
CCn1c(=O)cc(SCC(=O)N2CCN(Cc3ccc4c(c3)OCO4)CC2)c2ccccc21	40µM*	.	?	.	99
CC(=O)N(O)c1ccc(/C=C2\C=Cc3ccccc32)cc1	.	-17%	.	-7%	.
O=C(NC1CCCCCCC1)c1cc(F)c(F)cc1Cl	43%	.	18%	.	-61*
C=COCCCNc1ncnc2sc(-c3ccccc3)cc12	?	.	8.9µM*	.	?
CC1=CC(C)[C@H](/C=N/n2c(=O)[nH]c3c([nH]c4ccc(Br)cc43)c2=O)C(C)C1 (some centres not stated)	-28%	i	9%	3%	-74*
CCc1ccccc1N1CC(C(=O)Nc2cc(S(=O)(=O)N3CCCC3)ccc2Cl)CC1=O (configuration not stated)	-4%	-2%	11µM*	-3%	5
COc1ccc(CNC(=O)C2=CC(c3ccc(OC)c(OC)c3)=NS(=O)(=O)N2C)cc1	-20%	9%	-21%	4%	-19
CCn1cc(C2=NCC(C)O2)c2ccccc21 (configuration not stated)	-1%	.	14µM*	.	44
SMILES	FMDV inh	VACV mCherry inh	HCV inh	VACV Venus inh	HCMV inh
COc1ccc2[nH]cc(CCNc3ncncc3-c3cccc(C#N)c3)c2c1	-23%	.	.	.	.
O=C(NCCc1ccc(Cl)cc1)C(=O)NCC(c1cccs1)S(=O)(=O)c1cccs1 (configuration not stated)	?	-4%	.	?	-2
Cc1cc(C)c(N2C(=O)CC(Sc3ccccc3N)C2=O)c(C)c1 (configuration not stated)	0%	?	.	?	25
COc1cccc(-c2nnc3sc(C4CCCCC4)nn23)c1	18%	.	-28%	.	-84*
N=c1n(CCN2CCCC2)c2ccccc2n1CC(O)c1ccc(Cl)c(Cl)c1 (configuration not stated)	?	.	11µM*	.	-99*
COc1cccc(OCc2cc(C(=O)NCC3CCCCC3)no2)c1	25%	.	1%	.	35
CN1CCN(CCCN2c3ccccc3Sc3ccc(Cl)cc32)CC1	?	11µM*!	?	11µM*	-29
CCC1(CC)C(=O)NC(=O)NC1=NCCc1ccc(O)cc1	8%	.	-9%	1%	-68*
CCN(C(=O)Cn1cnc2c1c(=O)n(C)c(=O)n2C)c1ccccc1C	-11%	-8%	.	-2%	0
Clc1ccc2[nH]cc(-c3nnnn3-c3ccc4ccccc4c3)c2c1	-1%	-7%	?	-28%	-62*
O=C(Cn1c(=O)nc(-c2ccccc2)c2ccccc21)NCc1ccc(Cl)cc1	-9%	-9%	.	-21%	-94*
COc1cccc(/C=C2/Sc3ccc(C(=O)NCCN4CCCCCC4)cc3NC2=O)c1	-4%	.	5.6µM*	.	-70*
Cc1ccc(CNC(=O)CS(=O)(=O)Cc2nc(-c3ccc(C)cc3)oc2C)cc1	27%	.	7%	.	-26
COc1cccc(-c2cc3nc(-c4ccccc4)cc(N4CCN(C(=O)c5ccoc5)CC4)n3n2)c1	32µM*	?	.	?	-104*
C/C(=N\N1CCN(C2c3ccccc3-c3ccccc32)CC1)c1ccncc1	13µM*	.	15%	-11%	-35
COc1ccc(C(=O)N2CCC(c3ccncc3)CC2)cc1OC	-6%	-13%	.	-10%	-11
CC12CCC(C(=O)Nc3ccccc3)(C(Br)C1=O)C2(C)C (configuration not stated)	-29%	-1%	14%	-23%	?
Cc1cccc(N2CCN(C(C(=O)NCc3ccccc3)c3ccc(F)cc3)CC2)c1C (configuration not stated)	?	-26%	.	-6%	71
Cc1c(Cl)cccc1NC(=S)NCCc1ccc(Cl)cc1	26%	-12%	10µM*	-28%	-86*
CC(C)(C)NC(=O)C(C1CC1)n1c(=O)c(-c2ccccc2)nc2ccccc21 (configuration not stated)	8%	-14%	.	-7%	-13
CCOc1ccc(N(CC(=O)Nc2ccc(C)cc2)S(=O)(=O)c2c(C)noc2C)cc1	0%	i	-24%	-10%	-34
